# Shown are actives, neighbours in structure and some others; about 14% of the full set was active somewhere.
# Pf growth 96h = inhibits malaria parasite growth, 96 h; P. falciparum luciferase reporter growth, 96 h; Potency, µM (titrated, usually from 28.7 µM), for the others: at the highest dose activity change, negative = inhibition, hits mostly inhibitors; AID 504834; 6.9% of 320,000 active; note: potency is the fitted concentration of half-maximal effect
#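 Two parasite generations (96 h, 37 C, 5% CO2) of compound exposure in infected erythrocytes (0.05% parasitemia, 2% hematocrit). Luciferase-reporter P. falciparum; decreased luminescence indicates inhibited growth, aimed at apicoplast-acting delayed death.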
# HCMV antiviral = inhibitors of human cytomegalovirus. HFF cells, HCMV-luciferase reporter, 72 h; active compounds read low. activity change, negative = inhibition, % at 57.5 µM. 4.5% of 410,000 active; in the data active = activity change below about -60%; inconclusive = no clear call, values can overlap the other calls; inactive = above about -39%
#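 Inhibition of viral replication was scored as loss of reporter luminescence in HFFs infected with HCMV-luciferase (MOI 1 PFU/cell) for 72 h; compounds tested at 2 doses, normalized to buffer and Salinomycin controls.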
# Giardia FBPA inh = inhibitors of Giardia lamblia fructose-1,6-bisphosphate aldolase | purified Giardia FBPA | Potency, µM (top dose mostly 59.6 µM), without a hit: top-dose activity, negative = inhibition, usual class: inhibitors | 0.71% of 290,000 active; note: potency is the fitted concentration of half-maximal effect; nearly all actives have a fitted effect of over 55% in size
# Target sequence (A8B2U2 whole entry, looked up): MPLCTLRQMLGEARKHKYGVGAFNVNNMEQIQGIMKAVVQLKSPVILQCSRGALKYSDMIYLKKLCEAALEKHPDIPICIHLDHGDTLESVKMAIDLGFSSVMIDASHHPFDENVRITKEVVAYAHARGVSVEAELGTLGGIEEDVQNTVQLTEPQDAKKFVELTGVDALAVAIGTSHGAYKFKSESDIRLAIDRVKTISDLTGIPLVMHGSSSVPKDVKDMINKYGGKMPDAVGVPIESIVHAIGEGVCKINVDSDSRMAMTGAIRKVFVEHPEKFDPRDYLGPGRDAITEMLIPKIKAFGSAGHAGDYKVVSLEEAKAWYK
#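 40 nM FBPA preincubated 10 min at RT with compound (up to 57.5 uM final), then substrate plus GAPDH/TPI/NAD/arsenate coupling and diaphorase/resazurin added. Fluorescence read after 20 min at RT, 525/598 nm.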
# Sm TGR block = inhibitors of Schistosoma mansoni thioredoxin glutathione reductase | Q962Y6 | purified TGR, DTNB reduction, TNB absorbance 405 nm | Potency, µM (series often up to 114 µM), for inactives: top-dose activity change, negative = inhibition, actives largely listed as inhibitors | 3% of 360,000 active | AID 485364; note: potency is the fitted concentration of half-maximal effect; nearly all actives have a fitted effect of over 60% in size
#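 TGR 20 nM + NADPH 100 uM (dispensed conc.), cpd preinc 15 min RT; start with NADPH (500 uM addition) then DTNB (15 mM addition). Kinetic TNB absorbance, 405 nm filter. Four-parameter Hill fit across titration.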
# Pf growth 48h = inhibits P. falciparum growth in the first generation, 48 h | 5.9% of 310,000 active | AID 504832 | Potency, µM (doses to about 28.7 µM), inactives show at the highest dose activity change, negative = inhibition, usual class: inhibitors | P. falciparum luciferase growth in erythrocytes, 48 h; note: potency is the fitted concentration of half-maximal effect
#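 First compound was added to culture medium, then infected red cells at 0.1% parasitemia and 2% hematocrit (final). After incubation at 37 C under 5% CO2, luciferase detection reagent was dispensed and light output recorded.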
# * hit, by the source's call; i = inactive; ? = inconclusive; . = not tested or not shown; ! = not active in a repeat; [ ] = remark or other dose. Unless noted, calls come from the whole dose curve; as a rule, active = well fitted curve in the direction sought with a large enough effect; inconclusive = small, poorly fitted or top-dose-only effect, or another doubt; inactive = no such curve, though single readings can be large; an effect the other way counts as inactive or inconclusive. % is set by controls: 0 for no effect and ±100 for the full control effect.
SMILES,Pf growth 96h,HCMV antiviral,Giardia FBPA inh,Sm TGR block,Pf growth 48h
COc1ccc(Nc2cc(C(=O)NCCCN(C)Cc3ccccc3)c3ccccc3n2)cc1,.,-93*,.,0%,.
Cc1ccc(CCNc2ncnc3onc(C)c23)cc1,.,?,.,1%,.
COc1cccc(NC(=S)NCc2cccnc2)c1,?,-10,-1%,45µM*,4%
O=C1C(Nc2cccc(O)c2)=C(N2CCCCC2)C(=O)c2ccccc21,0.41µM*,-28,?,10µM*,?
Cc1cccc(N2CCN(C(=O)C3CCN(c4ncnc5c4nc4n5CCCCC4)CC3)CC2C)c1 (stereo unspecified),12µM*,-96*!,6%,-6%,0%
CCCCC1C(=O)N(c2ccccc2)N(c2ccc(O)cc2)C1=O (stereo unspecified),22%,51,0%,10µM*,9%
O=c1cc(-c2ccc(O)cc2)oc2cc(O[C@@H]3O[C@H](CO)[C@@H](O)[C@H](O)[C@H]3O[C@@H]3OC[C@](O)(CO)[C@H]3O)cc(O)c12,?,-9,0%,-7%,10µM*
Cc1nc(SCc2cccnc2)[nH]c(=O)c1C,11%,.,?,5%,21%
COc1ccc(C(=O)N/C(N)=N/c2nc3ccccc3o2)cc1,?,11,11%,5%,42%
O=[N+]([O-])c1ccc(Nc2nc(N/N=C\c3ccc4c(c3)OCO4)nc(N3CCCCC3)n2)cc1,2.6µM*,-8,0%,9%,2.1µM*
CCOc1ccc(C2=NNC(c3cccnc3)=Nc3ccc(OC)cc32)cc1,?,-9,-5%,19%,?
Cc1cccc(NC(=O)C[n+]2ccc(N(C)C)cc2)c1,-19%,?,?,26%,?
Cc1cc(C)cc(NS(=O)(=O)c2c(C)nc3scc(C)n3c2=O)c1,.,-6,.,?,.
C=CCN1C(c2ccccc2)=CS/C1=C(\C#N)c1nnc2n1CCCCC2,-3%,-36,-6%,-19%,?
CCN(CC)S(=O)(=O)c1cc(NC(=O)CNc2cccc(S(=O)(=O)N3CCCC3)c2)ccc1C,?,.,.,3%,12µM*
COc1ccc2cc3cc(C(=O)N4CCN(c5ccccc5F)CC4)oc3nc2c1,.,-11,.,1%,.
COc1ccc(CC(NC(C)=O)C(=O)NC2CCN(S(=O)(=O)c3ccc(NC(C)=O)cc3)CC2)cc1OC (stereo unspecified),13µM*,?,1%,0%,0%
O=C(Nc1ccc(Cl)cc1)c1cc(S(=O)(=O)NC2CCCCCC2)ccc1F,.,-67*,.,16%,.
COc1ccccc1NS(=O)(=O)c1cccc(NC(=O)C2CC2)c1,?,-21,.,-7%,?
O=C(COC(=O)CCN1C(=O)/C(=C\C=C\c2ccccc2)SC1=S)Nc1ccc(Br)cc1,-6%,-74*,-3%,.,?
O=C(C1=C(O)C(=O)N(CCN2CCOCC2)C1c1ccc(Br)cc1)c1cc2ccccc2o1 (stereo unspecified),?,20,.,32µM*,-29%
CCCNS(=O)(=O)c1ccc(OCC(=O)NCc2ccco2)cc1,.,-7,6%,-31%,-4%
CCCCc1ccc(NC(=O)N[C@@H](C)C(=O)O)cc1,37%,-2,0%,-5%,25%
CCC(C)/C(C)=N/NC(=O)c1ccc(COc2ccc(Cl)c(C)c2)cc1 (stereo unspecified),44%,23,3%,-2%,63%
CCN(CC)CCCNC(=O)c1nn(C)c2c1CSc1ccccc1-2,.,6,.,6%,.
SMILES,Pf growth 96h,HCMV antiviral,Giardia FBPA inh,Sm TGR block,Pf growth 48h
N[C@@H](Cc1cc(I)c(Oc2ccc(O)c(I)c2)c(I)c1)C(=O)O,?,-38,0%,50µM*!,?
CCC1Oc2ccc(C)cc2N(CC(=O)N(Cc2ccncc2)Cc2ccco2)C1=O (stereo unspecified),5%,27,4%,22µM*,12µM*
O=C(Oc1ccc(Cl)c2cccnc12)c1cccnc1,?,58,9%,40µM*,?
Oc1cccc(Nc2c3ccccc3nc3ccccc23)c1,-11%,-100*,-17%,-30%,?
COc1ccc(-n2nnnc2SC(C)C(=O)NCC(=O)Nc2ccc(F)c(F)c2F)cc1 (stereo unspecified),0%,-32,1%,-9%,-5%
O=C(NCc1ccccc1)c1nc2c(nnn2Cc2cccc(Cl)c2)c(=O)[nH]1,2.9µM*,16,-4%,9%,-18%
CCOc1ccc2c(c1)C(c1ccc(C)cc1)=NNC(c1ccc(OC)cc1)=N2,.,-39,-2%,-8%,?
COc1ccc(NS(=O)(=O)c2ccc(-n3nnc4ccccc43)c([N+](=O)[O-])c2)cc1,-3%,-63*,14%,0%,.
C(#Cc1ccccc1)C[N+]1(CC#Cc2cccc3ccccc23)CCCC1,?,-100*,-24%,?,2.6µM*
COC(=O)/C(=N/Nc1ccccc1C)N1CCCc2ccccc21,?,-32,-1%,-11%,0%
O=C(NCCS(=O)(=O)NC1CCCC1)c1ccccc1,59%,7,.,-6%,26%
O=C1NC(=Nc2ccccc2)S/C1=C\C=C\c1ccco1,?,50,?,11µM*,?
CCOC(=O)N1CCC(NC(=O)c2ccc3nc4ccccc4c(=O)n3c2)CC1,65%,.,-1%,0%,?
COc1cc(-c2nc3nc[nH]n3c2Nc2ccc(C(C)C)cc2)ccc1O,.,-68*,.,14µM*,.
O=C(Oc1ccc(Br)cc1)c1n[nH]c(=O)c2ccccc12,-23%,?,1%,-1%,-4%
COc1ccccc1CNc1ncnc2onc(-c3ccc(Cl)cc3)c12,.,-22,.,0%,.
c1ccc(OCCCCN2CCCCC2)cc1,27%,7,1%,-6%,-1%
Cc1cc(C(=O)Nc2c(C)n(C)n(-c3ccccc3)c2=O)on1,4.7µM*,-3,1%,0%,.
Cc1sc2c(c1C)c(=O)n(-c1cccc(C(F)(F)F)c1)c(=O)n2Cc1ccccc1C#N,.,-15,.,20%,.
NC(=O)c1nc(C(=O)N2CCN(c3ccccc3)CC2)c2ccccc2n1,62%,5,.,-20%,52%
O=C(/C=C/[C@H]1O[C@@H](n2cnc3c(NC(=O)c4ccccc4)ncnc32)[C@H](O)[C@@H]1O)NCc1cccs1,.,9,.,.,.
